Most compounds without a hit are left out; they make up all but 3.1% or so of the library.
IL-2 act: activators of IL-2 | IL-2 activation reporter assay, cell-based qHTS; stimulated with anti-CD3/CD4/CD28 beads; in transgenic mouse T cells | activation, % (series mostly up to about 46 µM) | 0.065% of 360,000 active; in the data active = activation above about 50%; inconclusive = mostly about 30% to 49%
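Unstimulated transgenic mouse T cells preincubated 60 min with compound, then stimulated with anti-CD3/anti-CD4-coated beads plus anti-CD28 for 18 h at 37 degrees C. IL-2 response read as EGFP and DsRed fluorescence by plate cytometry.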
BRCA1 expr up: increases BRCA1 expression. MCF7-BRCA1-FFLuc reporter, luminescence, 48 h; response scale: scaled: vehicle 0%, 10 µM genistein 100%. Potency, µM (doses to about 46.1 µM), actives largely listed as activators. 1.1% of 380,000 active; note: nearly all actives have a fitted effect of over 80% in size
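Luminescence from a BRCA1-driven firefly luciferase in MCF7 cells was the read-out, taken 15 min after substrate addition following 48 h compound exposure at 37 °C. Data were normalized to a 10 microM genistein control and DMSO vehicle.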
ELG1 DNA repair: ELG1-dependent DNA repair inhibition; Potency, µM (doses to about 46.1 µM), actives largely listed as inhibitors; HEK293T ELG1-luciferase reporter, luminescence, 16 h; DNA damage induced by 5-fluorouridine; AID 504467; 2.3% of 330,000 active; note: nearly all actives have a fitted effect of over 55% in size
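Step one: seed 2,000 cells per well. Step two: pin-transfer compound or DMSO alongside 5-fluorouridine. Step three: incubate 16 hr, 37 °C, 5% CO2. Step four: add ONE-Glo, wait 30 min, read luminescence.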
Nrf2 activator: activators of Nrf2 (ARE) signaling; AREc32 ARE-luciferase reporter (MCF7-derived line), luminescence, 24 h; Potency, µM (series often up to 46.1 µM), most hits filed as activators; 0.31% of 410,000 active; note: nearly all actives have a fitted effect of over 65% in size
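Luciferase luminescence (Steady-Glo, 30 min at room temperature) served as the read-out of ARE activation in AREc32 cells treated with compounds for 24 hr at 37 deg C.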
Hits are given with their value; i = inactive; ? = inconclusive; nt = no result given; [ ] = dose if it differs, or a comment. Unless noted, calls come from the whole dose curve; as a rule, active = well fitted curve in the direction sought with a large enough effect; inconclusive = small, poorly fitted or top-dose-only effect, or another doubt; inactive = no such curve, though single readings can be large; an effect the other way counts as inactive or inconclusive.

SMILES	IL-2 act	BRCA1 expr up	ELG1 DNA repair	Nrf2 activator
O=C(CCOc1ccccc1)Nc1ccc(Br)cc1	i	7.9µM	?	i
Cc1cc(C(=O)CN2C(=O)NC3(CCCCC3C)C2=O)c(C)n1Cc1cccs1 (centres undefined)	i	4.47µM	?	i
Cc1nn(-c2ccc(N3CCCCC3)nn2)c(C)c1CCC(=O)Nc1ccc(F)cc1	i	i	i	i
CCN(C[C@H]1N[C@@](Cc2ccccc2)(C(=O)OC)[C@H]2C(=O)N(C)C(=O)[C@@H]12)S(=O)(=O)c1ccc(C(F)(F)F)cc1	i	i	23.1µM	i
Cc1cccc(CNC(=O)c2ccc(C)c(-n3c(C)nc4cccnc43)c2)c1	nt	nt	nt	i
CCOc1ccc(CCNC(=O)CN2C(=O)COc3ccc(S(=O)(=O)N4CCC(C)CC4)cc32)cc1	nt	i	nt	i
CSC1=NC(C)(C)C=C(/C=C/c2ccc(Cl)cc2Cl)N1	i	i	i	25.1µM
COc1ccc(C(=O)COC(=O)c2cccc(-n3cnnn3)c2)c(OC)c1	i	2.5µM	?	i
OC(c1ccc(F)cc1)c1nc(-c2cnc3ccccc3c2)cs1 (centres undefined)	i	11µM	nt	i
CCCCCc1ccc(S(=O)(=O)Nc2cc(C)ccn2)cc1	i	i	10µM	i
O=C(C1CCC(C(=O)N2CCc3ccccc32)CC1)N1CCc2ccccc21 (centres undefined)	i	i	i	i
Cc1ccc(Cl)cc1N1C(=O)N(Cc2ccc(C#N)cc2)c2ccccc2S1(=O)=O	nt	i	nt	i
COc1cccc(Cn2c(=O)n(-c3ccc(C)c(F)c3)c(=O)c3sc4ccccc4c32)c1	nt	i	nt	i
COc1ccccc1OCC(=O)N(Cc1ccco1)Cc1ccccc1F	nt	nt	nt	i
CCc1ccc(Nc2ncc3c(n2)CC(c2ccc(OC)cc2)CC3=O)cc1 (centres undefined)	i	i	i	i
Cc1nn(Cc2ccccc2Cl)c2sc(C(=O)Nc3ccccc3N3CCOCC3)cc12	i	i	23µM	i
Cc1cc(C)nc(SCC(=O)N2CCc3ccccc32)n1	i	5.6µM	nt	i
O=C(Cn1ncc2c1-c1ccccc1OC2)N1CCN(Cc2ccc3c(c2)OCO3)CC1	i	i	23.1µM	i
N=c1ccn(CC(=O)c2ccc(-c3ccccc3)cc2)cc1	i	i	?	i
CCS(=O)(=O)c1ccc(O)c(NC(=O)Nc2ccc(C(C)(C)C)cc2)c1	i	i	15µM	i
CCOC(=O)c1c(S(=O)(=O)NCC(=O)Nc2ccc(C)c(N(C)C)c2)c(C)n(C)c1C	nt	nt	nt	i
CC(C)(C)CC(=O)Nc1ccc(Nc2ccccc2)cc1	i	6.3µM	?	i
O=C(c1ccc(Cl)cc1)N1CCc2ccccc21	i	i	i	i
CCn1c(=O)n(CC)c2cc(N3CCCC3)c(NC(=O)c3cc(Cl)ccc3OC)cc21	i	i	18µM	i
Cc1ccc(NC(=O)COC(=O)c2ccccc2OCC(=O)N(C)C)cc1	nt	i	nt	nt
SMILES	IL-2 act	BRCA1 expr up	ELG1 DNA repair	Nrf2 activator
O=C(C1CCC1)N1CCc2cc(S(=O)(=O)NCc3ccc(F)cc3)ccc21	nt	i	nt	i
CC1CCCN(C(=O)CSc2nc3ccccc3o2)C1 (centres undefined)	i	8.9µM	?	i
Cc1ccc(NC(=O)CSc2nn(-c3ccc(Cl)cc3)c(=S)s2)cc1S(=O)(=O)N(C)C	i	i	15µM	i[9.22 µM]
O=C1N/C(=C/c2ccc(N3CCCC3)cc2)C(=O)N1c1ccccc1	157	i	?	i
CC(C)C(=O)Nc1nc2c(ncn2[C@H]2CC(O)[C@@H](CO)O2)c(=O)[nH]1 (some centres undefined)	nt	i	nt	nt
CCN(CC)S(=O)(=O)c1cccc(NC(=O)c2ccc(-n3nc(C)cc3C)cc2)c1	i	i	15µM	i
Cc1cccc(C)c1C(O)c1ncc(-c2ccccc2Cl)[nH]1 (centres undefined)	i	i	nt	i
CC(=O)Nc1ccc(C(=O)CSc2nnc3ccc4ccccc4n23)cc1	nt	nt	nt	i
CC1CCC(N2CC(=O)N(C3CCCCC3)C(c3ccc(Cl)cc3)C2=O)CC1 (centres undefined)	nt	nt	nt	i
Cc1noc(C)c1COc1ccccc1C(=O)NNC(=O)c1ccccc1F	i	i	i	10µM
O=C(CC1N=C2c3ccccc3N=C(SCc3ccccc3Cl)N2C1=O)NC1CCCCC1 (centres undefined)	nt	nt	nt	i
Cc1cc(C(=O)Nc2nnc(C(F)(F)F)s2)no1	i	i	?	i
O=C(OCc1nc2ccccc2s1)c1ccc(Br)s1	i	i	?	11µM
CCNC(=O)c1sc2cc(C)ccc2c1Cl	i	7.1µM	?	i
Cc1cnc(C(=O)OCC(=O)NCc2ccccc2)cn1	i	i	i	i
Cc1ccsc1CN(C(=O)COc1ccc(Br)cc1)C1CCS(=O)(=O)C1 (centres undefined)	nt	nt	nt	i
CN(C(=O)c1cc(S(=O)(=O)N2CCCCC2)c[nH]1)C1CCCCC1	i	i	i	i
